HCMV inh – human cytomegalovirus inhibition. 410,000 tested, 4.5% active. activity change, negative = inhibition, % at 57.5 µM. HFF cells, HCMV-luciferase reporter, 72 h; stronger effect = lower value; in the data active = activity change below about -60%; inconclusive = no clear call, values can overlap the other calls; inactive = above about -39%
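Compounds were evaluated in HFFs infected with an HCMV luciferase reporter virus (MOI 1 PFU/cell). Luciferase in lysates collected 72 h post infection served as the replication measure.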
FMDV inh – antivirals against foot and mouth disease virus; FMDV antiviral cell-based qHTS; Potency, µM (top dose mostly 57.9 µM), without a hit: at the top dose activity change, negative = inhibition, actives largely listed as inhibitors; 410,000 tested, 1.2% active; AID 1159524; calls by dose curve; tested in HEK293T cells; also: read-out not given here; potency is read from the fitted curve at half-maximal effect; nearly all actives have a fitted effect of over 45% in size
AmpC inh no detg – AmpC beta-lactamase inhibition without detergent. 330,000 tested, 0.52% active. Potency, µM (titrated, usually from 57.1 µM), for the others: at the top dose activity change, negative = inhibition, most hits filed as inhibitors. AID 485341. P00811. AmpC nitrocefin hydrolysis, absorbance 480 nm, 0.0001% Triton;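 also: potency is read from the fitted curve at half-maximal effect; plate controls were no compound for no effect and no enzyme for full effect; nearly all actives have a fitted effect of over 20% in size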
Target sequence (P00811 whole entry, looked up): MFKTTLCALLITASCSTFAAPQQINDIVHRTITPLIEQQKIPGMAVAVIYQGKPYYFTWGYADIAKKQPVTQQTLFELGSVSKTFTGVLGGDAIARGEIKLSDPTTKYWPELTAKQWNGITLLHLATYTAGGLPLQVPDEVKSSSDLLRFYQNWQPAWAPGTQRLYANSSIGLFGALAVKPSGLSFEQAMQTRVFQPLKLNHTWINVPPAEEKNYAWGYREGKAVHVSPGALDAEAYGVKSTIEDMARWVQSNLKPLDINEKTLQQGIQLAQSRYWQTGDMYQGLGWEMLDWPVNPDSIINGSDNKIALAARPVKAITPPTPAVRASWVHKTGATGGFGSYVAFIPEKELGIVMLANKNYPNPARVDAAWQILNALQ
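20 mM phosphate pH 7.0 + 0.01% (detergent screen) or 0.0001% Triton X-100; 5.3 nM AmpC reagent; cpd preinc 15 min RT; nitrocefin (800 uM stock) to start; A480 q20 s × 4 min; Activity was normalised to no-enzyme and no-compound control wells.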
AmpC inh detg – inhibitors of E. coli AmpC beta-lactamase with detergent. Potency, µM (titrated, usually from 114 µM), for inactives: at the top dose activity change, negative = inhibition, most hits filed as inhibitors. 370,000 tested, 0.041% active. AID 485294. AmpC hydrolysis of nitrocefin, absorbance 480 nm, 0.01% Triton;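 also: potency is read from the fitted curve at half-maximal effect; 0% = no-compound wells and -100% = no-enzyme wells; nearly all actives have a fitted effect of over 25% in size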
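AmpC (5.3 nM in the dispensed reagent) in 20 mM phosphate pH 7.0 with 0.01% (detergent screen) or 0.0001% Triton X-100 was preincubated with compounds for 15 min at room temperature. Nitrocefin was then added from an 800 uM solution, and hydrolysis was followed at 480 nm.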
HCV inhibitor – HCV inhibition; Huh7.5.1 HCVcc-Cre infection, luciferase reporter, 44 h; 340,000 tested, 3.4% active; Potency, µM (doses to about 41.8 µM), without a hit: top-dose activity change, negative = inhibition, most hits filed as inhibitors; AID 651820; also: potency is read from the fitted curve at half-maximal effect
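Compounds are dispensed onto cells plated 4 h earlier at 1,000 per well, with HCVcc-Cre virus (about 0.5 moi) added next. Following 44 h of culture, luminescent signal is measured for 15 sec after 15 min with substrate at room temperature.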
* = called active by the depositor; ? = inconclusive; / = no result shown; ! = a repeat was not active. An excerpt weighted towards active compounds, which were near 7.3% of everything screened. Unless noted, calls follow the shape of the dose curve; as a rule, active = well fitted curve in the direction sought with a large enough effect; inconclusive = small, poorly fitted or top-dose-only effect, or another doubt; inactive = no such curve, though single readings can be large; an effect the other way counts as inactive or inconclusive. Unless noted, % is scaled to controls: 0 for no effect and ±100 for the full control effect.

SMILES	HCMV inh	FMDV inh	AmpC inh no detg	AmpC inh detg	HCV inhibitor
COc1cc(CNc2ccc3[nH]c(=O)[nH]c3c2)ccc1OCc1ccccc1C	-70*	?	-28%	-1%	-38%
CC(=O)c1cccc(NC(=O)c2sc(-n3nc(C)c(Cc4ccccc4)c3C)nc2C)c1	-61*	?	/	20%	/
CCN(CC)CCn1c2c(c(SCC(=O)Nc3ccccc3Cl)nc1=O)CCC2	-3	-24%	0%	?	2%
C#CCN1C(=O)[C@@H](C)[C@@](C#N)(C(=O)OC)[C@H]1c1ccc(OC)cc1	1	/	/	/	/
CC(C)=CCc1c(O)ccc(C(=O)Cc2ccccc2)c1O	?	?	-60%	?	-2%
C[C@@H]1[C@@H](c2ccccc2)Nc2ccc(Br)cc2[C@H]1NC(=O)OCc1ccccc1	-34	/	/	/	/
CC(CCc1ccccc1)OS(N)(=O)=O (stereo not drawn)	-23	-6%	-19%	?	24%
COC(=O)C(c1ccccc1)(c1cn(C)c2ccccc12)C(Nc1ccc(Cl)cc1)c1ccccc1 (stereo not drawn)	-27	/	/	/	/
CCC(=O)Nc1ccc(Cl)c(NC(=O)c2cccc(OC)c2)c1	-88*	6%	-3%	6%	?
CCCCN=CN1c2cc(OC)ccc2-n2cccc2C1c1ccccc1 (stereo not drawn)	85	/	/	/	/
CCC1CCCCN1CCCNC(=O)Cn1ncc2c(C)n(Cc3ccccc3Cl)c(C)c2c1=O (stereo not drawn)	2	3%	141%	-11%	-19%
COc1ccc(Cn2cnc3c(N)c(C)c(C)cc32)cc1	?	-5%	35%	?	-30%
CCc1nn(CC(=O)NCCc2ccc(OC)cc2OC)c(=O)c2cc3occc3n12	-62*!	2%	-8%	?	?
O=C(NCCc1c[nH]c2ccccc12)C1CCC(Cn2c(=S)[nH]c3ccccc3c2=O)CC1 (stereo not drawn)	-68*	-5%	-37%	2%	4.5µM*
O=[N+]([O-])c1ccc(O)c2ncccc12	-99*	-20%	69%	-2%	?
C/C(=N\NC(=O)c1ccc(C)cc1C)c1ccc2c(c1)Nc1ccccc1S2	0	?	-27%	-12%	3.5µM*
Fc1cc(Br)ccc1Nc1c2c(nc3nc(-c4cccs4)nn13)CCCC2	-60*	?	/	7%	/
CC1(C)CC(=O)C([C@H]2C3=C(CC(C)(C)CC3=O)Oc3ccccc32)C(=O)C1	/	-10%	/	/	/
CCCC(=O)NC1CCCc2c1cnn2-c1ccc(C)c(C)c1 (stereo not drawn)	-24	17%	7%	-16%	-20%
O=C(Nc1cccnc1)c1ccc(NC(=O)c2ccco2)cc1	-103*	-5%	-15%	9%	5%
CCOC(=O)c1c(NC(=O)CSc2nc3ccc(C)cc3[nH]2)sc2c1CC(C)(C)NC2(C)C	-20	-23%	36%	-1%	6.3µM*
CCCCCCNc1nc(-c2ccc(OC)cc2)c(CCC(=O)O)s1	-62*	-10%	-15%	-9%	13%
O=C(Nc1nccs1)c1ccc(-c2ccc(Cl)cc2Cl)o1	-2	13%	-53%	8%	-4%
NC(=O)c1c(NC(=O)CN2C(=O)CCC2=O)sc2c1CCCCC2	23	-5%	32µM*	-2%	4%
O=C1c2ccccc2C(=O)N1Cc1ccccc1F	-29	7%	-10%	2%	3%
SMILES	HCMV inh	FMDV inh	AmpC inh no detg	AmpC inh detg	HCV inhibitor
Nc1ccc(-c2nc3c(Cl)cc(N)cc3[nH]2)cc1	?	4µM*	-23%	0%	?
COc1cccc(-c2nc(S(=O)(=O)c3ccccc3)c(N3CCCCC3)o2)c1	-2	-10%	/	11%	/
O=C(CCC(=O)c1ccc(Cl)cc1)OCC(=O)c1ccccc1	-65*	1%	-30%	-2%	?
Cc1nnc2c(N3CCN(c4ccc(F)cc4)CC3)nc3ccc(C(=O)c4ccccc4)cc3n12	0	6%	/	21%	/
C=CCn1c(O)c(N=NC(=O)c2ccccc2NS(=O)(=O)c2cccs2)c2ccccc21	-95*	-3%	-18%	-2%	17%
Cn1c(SCc2ccccc2)nnc1-c1c[nH]c2ccccc12	26	36%	25µM*	?	-6%
Cc1c(Cl)cccc1NC(=O)N1CCCN(c2nc(-c3ccccc3)ns2)CC1	-70*	?	-3%	1%	?

High-throughput results: PubChem, National Center for Advancing Translational Sciences (NCATS)
